Results on 40 sequences are retold here after the supplement of paper PMC6555819.

The first experiment concerns PPARg:RXRa 30nM:10nM, anti-RXR (NR concentration 30 nM, RXRa partner concentration 10 nM). Nature of the experiment: PBM binding z-score (relative to random genomic background probes); higher = stronger binding; sequences stand for … in GC…GCGATTGACAGCGTAGAATGAAGG
In a few lines:
(§1)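 Ligand-free nuclear receptor dimers were bound for 1 h to custom Agilent 4×180K protein-binding microarrays. Detection used antibodies against each partner (one per run). Binding z-scores rest on regression-normalized fluorescence, with random background probes as the reference.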
Sequence AATACATGGTCACTAGGCCAGAGTAGGTACGAAT returned a PBM binding z-score of 0.153.
Same read-out and setting: in the case of CCGACTTGGGCAGAAAGGTTACCATACCATCCGG it was 0.23.
The sequence ATCTCTAGGTAAAGTTCACTGAAAGATCGATAGA registered a PBM binding z-score of 4.25.
Same read-out and setting: in the case of CCTTACGGGTCACGAGGTTATGGCACGACGAGCG it was 3.46; in that of GGTACGAGGGCAAGTTGATAGCAGAGTTTGATGG, -0.104.
ATCTCTAGGTAACCAAGGTCAGTGAATGCCGAAC: the PBM binding z-score came out at 0.476.
GCATATAGGTAATACAAGGTGAGAGTCCGATTGT had a PBM binding z-score of 0.605.
Still for that read-out and setting: in the case of CAAACTAGGTCACCGGAAGGTCAACGTCCGCATG it was 5.72.
Sequence AGAACGAGGGCAAGCTGAGTTGATAGCAGAGTAG showed a PBM binding z-score of 0.0687.
Same read-out and setting: in the case of CCGACTGGGGCATAAAGTTACCATAAGCCAGCCC it was -0.215.
TCATATAGGTAAACGCTAGGTGAAAGTCCGATCT showed a PBM binding z-score of 3.95.
In turn, ATACCAAGTTGATCGTGAGGTCGTTGATACTAAC came in with a PBM binding z-score of 0.0312.
With TTACCAAGGTGAGCAGAGGTCGTTGATCCAACTC, the PBM binding z-score amounted to 0.857.
Take ATCTCTCGGTAACCAAGTTCAGTGAATGCCGAAC: the PBM binding z-score is -0.287.
The same measure, in the same setting: in the case of TCTAGTTGGTCACGGAGGTCAGACACGACGGGTA it was 3.26; in that of GCATATAGGTAATGCAAGGTGAAAGTCCGATTGT, 0.286.
TAGCCTAGGTCAGATGGGGCCAGTATACGCTATA gave a PBM binding z-score of 0.184.
On the same count and under the same terms, in the case of ATCTCTAGGTACAGTTCAGTGAAAGATCGATAGA it was 0.518; in that of CCTGCTAGGTCGTGGTCAGCTAATCTACAGTATG, -0.191.
CCGACTGGGTCATAAGGTTACCATAAGCCAGCCC returned a PBM binding z-score of 2.95.
GATACAGGGTCAGCTAGAGGCCAGTGTATGGAAA returned a PBM binding z-score of 1.16.
On the same count and under the same terms, in the case of CAAACTAGCTCAAAGGTCAAAGTCGAGCCAACCA it was 8.32; in that of ATCTCTAGGTAACGAGTTCAGTGAAAGAGAGGAC, 0.509; in that of CCTACTTGGTCAGGAGGTCACACACCGGATATGA, 1.75.
The same measure, in the same setting: in the case of GGAACGAGGGCATTCGAGTTGGTAGCATGGCGAT it was -0.573.
Still for that read-out and setting: in the case of TCATATAGATAAAAGGTGAAAGTCGGTGTGGTAA it was 5.42.
In the case of TCATATAGGGAATACAGGTGAAAGTCGGCATCTA, the PBM binding z-score was 4.44.
For the sequence CTCGAAAGGTCGTTCTCAGGTGAGTATACCAAAC, the PBM binding z-score worked out at 0.949.
For CGAACTACGTCAGAACAGGACAGTGAAGGATGAT, the PBM binding z-score was -0.147.
In turn, TCTTGTAGATCTACAGGAGGTTAAGAAAGATCGA gave a PBM binding z-score of 2.09.
Turning to CGTCCAAGGTCCTAGGAGGTCAGTGAAGACAGAT, the PBM binding z-score was -0.57.
The same measure, in the same setting: in the case of ACTAGAAGGCCAAGTTTGGGTCACTCAAACAAAG it was -0.386; in that of CAAACTTGGTCACCGGAAGGTCAAAGTCCGCATG, 0.605.
In turn, ATATGTAGGTTAATGGTCATTCAGGTTGGTTCGC registered a PBM binding z-score of 6.76.
Same read-out and setting: in the case of AGAATGAGGTTATATGTAGATCAGGGAAGAAAGT it was 0.823; in that of CCCTACGGGTCACTGACAGGTTATAGCATTTGGA, 0.787; in that of CCTACAGGGCCACGAAAGGTCATTGATTCAGTGA, 0.825.
Still for that read-out and setting: in the case of ATGTCTAGGTAAAGTTCAGTGAAAGATCGATAGA it was 2.43; in that of TCAAGCAGGCCAGAGGGTCACTCAAGAGGTACGG, 2.51; in that of TAGCCTAGGTCATTCAGGGGACAGTATAGAAAGC, 0.785.

For the next experiment, the system named is PPARg:RXRa 90nM:30nM, anti-RXR (NR concentration 90 nM, RXRa partner concentration 30 nM). Described as above. In a few lines: as §1
In the case of AATACATGGTCACTAGGCCAGAGTAGGTACGAAT, the PBM binding z-score is 0.688.
Still for that read-out and setting: in the case of CCGACTTGGGCAGAAAGGTTACCATACCATCCGG it was 0.892; in that of ATCTCTAGGTAAAGTTCACTGAAAGATCGATAGA, 5.65.
With CCTTACGGGTCACGAGGTTATGGCACGACGAGCG, the PBM binding z-score came out at 5.31.
On the same count and under the same terms, in the case of GGTACGAGGGCAAGTTGATAGCAGAGTTTGATGG it was 0.235; in that of ATCTCTAGGTAACCAAGGTCAGTGAATGCCGAAC, 1.39; in that of GCATATAGGTAATACAAGGTGAGAGTCCGATTGT, 0.684.
CAAACTAGGTCACCGGAAGGTCAACGTCCGCATG returned a PBM binding z-score of 7.83.
Same read-out and setting: in the case of AGAACGAGGGCAAGCTGAGTTGATAGCAGAGTAG it was 0.484.
For CCGACTGGGGCATAAAGTTACCATAAGCCAGCCC, the PBM binding z-score amounted to 0.313.
Regarding TCATATAGGTAAACGCTAGGTGAAAGTCCGATCT, the PBM binding z-score is 3.34.
The same measure, in the same setting: in the case of ATACCAAGTTGATCGTGAGGTCGTTGATACTAAC it was 0.0356; in that of TTACCAAGGTGAGCAGAGGTCGTTGATCCAACTC, 2.68.
Still for that read-out and setting: in the case of ATCTCTCGGTAACCAAGTTCAGTGAATGCCGAAC it was 0.0566; in that of TCTAGTTGGTCACGGAGGTCAGACACGACGGGTA, 3.11.
The sequence GCATATAGGTAATGCAAGGTGAAAGTCCGATTGT showed a PBM binding z-score of 0.74.
Still for that read-out and setting: in the case of TAGCCTAGGTCAGATGGGGCCAGTATACGCTATA it was 0.725; in that of ATCTCTAGGTACAGTTCAGTGAAAGATCGATAGA, 0.644; in that of CCTGCTAGGTCGTGGTCAGCTAATCTACAGTATG, 0.0176.
Still for that read-out and setting: in the case of CCGACTGGGTCATAAGGTTACCATAAGCCAGCCC it was 4.86; in that of GATACAGGGTCAGCTAGAGGCCAGTGTATGGAAA, 1.86.
On the same count and under the same terms, in the case of CAAACTAGCTCAAAGGTCAAAGTCGAGCCAACCA it was 9.43.
ATCTCTAGGTAACGAGTTCAGTGAAAGAGAGGAC had a PBM binding z-score of 1.26.
With CCTACTTGGTCAGGAGGTCACACACCGGATATGA, the PBM binding z-score worked out at 3.1.
The same measure, in the same setting: in the case of GGAACGAGGGCATTCGAGTTGGTAGCATGGCGAT it was -0.227.
The sequence TCATATAGATAAAAGGTGAAAGTCGGTGTGGTAA registered a PBM binding z-score of 5.56.
The same measure, in the same setting: in the case of TCATATAGGGAATACAGGTGAAAGTCGGCATCTA it was 3.22; in that of CTCGAAAGGTCGTTCTCAGGTGAGTATACCAAAC, 2.29; in that of CGAACTACGTCAGAACAGGACAGTGAAGGATGAT, -0.37.
The same measure, in the same setting: in the case of TCTTGTAGATCTACAGGAGGTTAAGAAAGATCGA it was 1.48; in that of CGTCCAAGGTCCTAGGAGGTCAGTGAAGACAGAT, 0.21; in that of ACTAGAAGGCCAAGTTTGGGTCACTCAAACAAAG, 0.134.
On the same count and under the same terms, in the case of CAAACTTGGTCACCGGAAGGTCAAAGTCCGCATG it was 2.01; in that of ATATGTAGGTTAATGGTCATTCAGGTTGGTTCGC, 7.88.
AGAATGAGGTTATATGTAGATCAGGGAAGAAAGT showed a PBM binding z-score of 1.87.
Consider CCCTACGGGTCACTGACAGGTTATAGCATTTGGA, for which the PBM binding z-score was found to be 2.43.
Same read-out and setting: in the case of CCTACAGGGCCACGAAAGGTCATTGATTCAGTGA it was 2.22; in that of ATGTCTAGGTAAAGTTCAGTGAAAGATCGATAGA, 4.25; in that of TCAAGCAGGCCAGAGGGTCACTCAAGAGGTACGG, 2.67.
Consider TAGCCTAGGTCATTCAGGGGACAGTATAGAAAGC, for which the PBM binding z-score came to 1.62.
